Experimental findings from the supplement of paper PMC6555819 are described below.

This assay concerns VDR:RXRa (NR concentration 270 nM, RXRa partner concentration 90 nM). Kind of assay: PBM binding z-score (relative to random genomic background probes); higher = stronger binding; sequences stand for … in GC…GCGATTGACAGCGTAGAATGAAGG
The protocol:
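Protein-binding microarray (Agilent 4x180K custom design, double-stranded 60-nt probes: 5' GC cap, 34-nt variable region, 24-nt constant primer region; full probe sequence given). Purified or IVT nuclear receptor:RXRα heterodimers (3:1 NR:RXRα, mostly 270:90 nM) or homodimers were incubated for 1 h in PBS with 2% milk and no ligand, then detected with Alexa488 antibodies. Fluorescence from o1-orientation probes (~5 replicates averaged) was converted to z-scores against 500 random hg19 background probes. Variable regions are seed direct-repeat (DR0–DR5) sites, all their single-nucleotide variants and half-site ablations.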
Turning to GGAACGAGGGCAAAGTAGATAGCATCTGTCGACG, the PBM binding z-score amounted to 0.414.

For the sequence ACTATTCGTTGACTTAGGGCAACCGATACGACGC, the PBM binding z-score stood at 0.325.

ATCTCTAGGTAAAATTTCAGTGAATCCCGAGGAT: the PBM binding z-score was 0.166.

Sequence CGTCCACGGTCAAGGTCAGTGAAAGAGACTCGAA returned a PBM binding z-score of 1.43.

With AGTCATAGTTCATCTAGGTAACGTAAGATATGCT, the PBM binding z-score was determined as 2.54.

For the sequence ATCTCTAGGTCACAAGTTCAGTGAAAGAGAGGAC, the PBM binding z-score worked out at 4.26.

In turn, GATACAGGGTCAAGGCCCGAGTACGCGTATTGAT showed a PBM binding z-score of 4.28.

In the case of TCTATTAGTTGATGGGCAACCGACGAGTCCGTTT, the PBM binding z-score amounted to 0.542.

On to CCGACTGGGGCAAGGTTAACATAACGCACAGCCA, for which the PBM binding z-score is 0.295.

In the case of AGAATGAGGTTAAGAACAGGGAAACAGAATACAT, the PBM binding z-score stood at 1.04.

With CCTACTGGGCTATCAGGTCATTGATATCAACGTT, the PBM binding z-score amounted to 1.36.

Regarding CGTCAAAGTGCAAGGTAACGTAACAGAAAGCAGC, the PBM binding z-score was -0.0204.

Take ATCTCTAGCTAACAAGTTCAGTGAAAGAGAGGAC: the PBM binding z-score amounted to 1.64.

Regarding TAGCCTAGATCAGATCGGGCCAGTATACGCTATA, the PBM binding z-score is -0.89.

Take CCTGCTAAGTCAATGGTCAGCTAAAGCAGCTCGC: the PBM binding z-score is -0.304.

CCTGCTAGGTCAATGGTCGGCTAAAGCAGCTCGC: the PBM binding z-score was determined as 1.07.

As to TCTGCTAGCTCAGTTGGTCAGCTAACGAGCTGCC, the PBM binding z-score is -0.839.

GCTATTAGTTGAAAGGGCTACCGAATGATTCTCG gave a PBM binding z-score of -0.406.

The sequence TCTATTAGTTCAAGGGCAACCGACGAGTCCGTTT had a PBM binding z-score of 2.38.

In turn, ACTTACGGGTCCACGAGGTTATAGCACGCGTATA showed a PBM binding z-score of 3.52.

For the sequence GACACAGGGTCAAGGCCAGAGTACGCGTATTGAT, the PBM binding z-score was 4.36.

Turning to CGAACTAGGTCAAGGACGGTGAATCTCCGCACGC, the PBM binding z-score worked out at 1.14.

Sequence GTACCAAGGTGAATAGGTTGTTGATGAGTAGGCG came in with a PBM binding z-score of 1.38.

With TCTTGTAGATGAATAGAGGTTAAGAAAGTGCGCT, the PBM binding z-score stood at 1.94.

In the case of AAAACAGGGTCACTAGGCCAGAGTAGGTACGAAT, the PBM binding z-score is 4.38.

Take CCTTACGGGTCACGAGGTTATAGTACGACGAGCG: the PBM binding z-score worked out at 5.35.

CGTCCATGGTCAATGCTAGGTCAGTGAAAGCATT: the PBM binding z-score turned out to be 0.204.

Sequence ATCTCTAGGTAACCAAGTTCAGTAAATGCCGAAC yielded a PBM binding z-score of 4.07.

TCTTGTAGATCAAGCAGGTTAGGAAAGCCTGAGT gave a PBM binding z-score of 0.203.

Turning to GTATCAAGGTGAATAGGTCGTTGATGAGTAGGCG, the PBM binding z-score was 1.1.

Take ACTCGGAGGACAAGGGTCAGAGCTACGCCAGTGA: the PBM binding z-score is 1.91.

Take AGAATGAGGTTATACGTAGATCTGGGAAGAAAGT: the PBM binding z-score was found to be 1.07.

For the sequence CGAACGACGGCATGAGTTGATAGCAAATGCCGAT, the PBM binding z-score is -0.72.

ACTATTAGTTGAGCCGAGGGCAACCGATAGGTTG returned a PBM binding z-score of 0.613.

Sequence CTCGAAAGGTCGTGCTCAAGTGAGTATACCAAAC yielded a PBM binding z-score of 3.13.

Take GCGACTGGGCCATCAGCAGGTTACCATAACTTAA: the PBM binding z-score is -0.599.

In turn, TGAATGAGGTTATAAGATCAGGTAACGTTGCAAA gave a PBM binding z-score of 1.14.

As for TAGCGTAGGTCAGATCGGGCCAGTATACGCTATA, the PBM binding z-score stood at 0.856.

In turn, GCTCGGAGGACAACGTCAGAGCTTTGTCCGTAGA displayed a PBM binding z-score of -0.935.

In turn, ATCTCTAGGTAGAGTTCAGTGAAAGATCGATAGA returned a PBM binding z-score of 2.38.
